# SIRT5 inh: SIRT5 desuccinylase inhibitors, primary screen, biochemical, fluorescence imaging, single point, set 5 | NAD-dependent protein deacylase sirtuin-5, mitochondrial (Homo sapiens), Q9NXA8 | Purified SirT5, succinyl-peptide AMC, trypsin-coupled fluorescence | inhibition, % at 15 µM | 330,000 tested, 1.1% active | AID 652115, 2013; in the data active = inhibition above about 15%
# Target sequence (Q9NXA8 whole entry, looked up): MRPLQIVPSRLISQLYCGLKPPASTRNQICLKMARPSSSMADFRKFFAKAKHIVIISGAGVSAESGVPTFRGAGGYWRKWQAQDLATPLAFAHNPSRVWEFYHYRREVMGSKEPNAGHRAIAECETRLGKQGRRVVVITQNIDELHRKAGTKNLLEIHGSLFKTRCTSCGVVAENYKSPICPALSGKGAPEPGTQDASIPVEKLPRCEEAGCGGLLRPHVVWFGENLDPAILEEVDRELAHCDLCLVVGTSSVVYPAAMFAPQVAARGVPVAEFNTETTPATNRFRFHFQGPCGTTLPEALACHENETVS
# dFosB act: activators of delta FosB homodimer, primary screen, biochemical, fluorescence polarization, TAMRA-CDK5 oligo, single point. Protein FosB (Mus musculus), P13346. purified delta FosB; percent of positive-control signal above neutral wells. activation, % at 25 µM. 340,000 tested, 0.99% active. AID 493131, 2011;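 active = mean activation above about 17%, with every replicate also reaching it, limit read from the data, passing the limit was not always enough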
# PglD inh: C. jejuni PglD acetyltransferase inhibitors, primary screen, biochemical, DTNB colorimetric, single point; UDP-N-acetylbacillosamine N-acetyltransferase PglD (Campylobacter jejuni); purified PglD enzyme, DTNB colorimetric CoA detection; inhibition, % at 12.5 µM; 360,000 tested, 0.098% active; in the data active = inhibition above about 16%, passing the limit was not always enough
# FGF22 binding-1: binders of human FGF22 protein, primary screen, FGF22 synaptogenesis inhibitor project, biophysical, thermal shift, single point | activity (Tm shift, normalised), % at 9.99 µM | 340,000 tested, 1.5% active | Fibroblast growth factor 22 (Homo sapiens), Q9HCT0 | recombinant FGF22 thermal shift, SYPRO orange fluorescence; percent of sucrose octasulfate shift, DMSO zero;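 active = mean Tm shift, scaled 0 neutral to 100 positive control, at about 1.3% or above, every replicate too, limit read from the data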
# Target sequence (Q9HCT0 whole entry, looked up): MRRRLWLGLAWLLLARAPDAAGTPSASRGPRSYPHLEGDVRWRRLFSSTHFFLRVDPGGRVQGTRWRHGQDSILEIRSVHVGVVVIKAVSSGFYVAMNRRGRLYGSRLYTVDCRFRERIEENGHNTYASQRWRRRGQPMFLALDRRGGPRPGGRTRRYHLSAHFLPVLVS
# CDK5 inh: inhibitors of human CDK5/p35 kinase, primary screen, biochemical, single concentration; Recombinant CDK5/p35, ADP-Glo luminescence, 60 min; 330,000 tested, 0.01% active; AID 488839, 2010; inhibition, % at 10 µM; Cyclin-dependent kinase 5 (Homo sapiens) + Cyclin-dependent kinase 5 activator 1 (Homo …;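 active = highest replicate inhibition of at least 50% and at least 75% of replicates reaching 50%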;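 note: plate controls were DMSO neutral control for no effect and GW8510 at 10 µM for full effect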
# PvdQ acylase: P. aeruginosa PvdQ acylase inhibitors, primary screen, biochemical, fluorescence, plate reader and imaging, single point; PvdQ acylase [Pseudomonas aeruginosa LESB58]; purified PvdQ acylase; inhibition, % at 10 µM; 340,000 tested, 0.063% active; in the data active = inhibition above about 30%, passing the limit was not always enough;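 note: 0% = vehicle neutral wells and 100% = reference inhibitor wells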
# FGF22 binding-2: binders of human FGF22 protein, dose response, FGF22 synaptogenesis inhibitor project, biophysical, thermal shift, cherry-pick retest. shares compounds with FGF22 binding-1. recombinant FGF22 thermal shift, SYPRO orange fluorescence. thermal shift activity, °C (ΔTm) at 38 µM. 1,000 tested, 2% active. AID 720646, 2013;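 active = fitted rise in melting shift crosses a set limit at or below the top valid dose tested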
# FGF22 TSA DP: binders of human FGF22 protein, dose response, FGF22 synaptogenesis inhibitor project, biophysical, thermal shift, dry powder; shares compounds with FGF22 binding-1; Thermal shift assay, SYPRO orange, melting temperature shift; Tm shift (activity), % at 38 µM; 50 tested, under 10 active;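 active = compounds whose fitted dose curve of melting temperature shift rises past a set threshold within the tested doses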
# SYPRO no-protein: compound-only thermal shift signal without protein, dose response, artefact control for FGF22 binder project, biochemical, cherry-picked samples, RT-PCR instrument; AC50, µM (highest dose often 38 µM); shares compounds with FGF22 binding-1; AID 743019, 2013; 1,000 tested, 2% active; compound-only SYPRO orange thermal shift counter-screen, no protein;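 active = rising signal whose fitted curve reaches the 0.54 level within the top valid dose, showing a melting point, actives reach about 13 µM in these data; inactive = the rest, including activity in the opposite direction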; note: value is where the raw curve crosses a fixed level and not half-maximal
# Numbers without * were called inactive; i = inactive; ? = inconclusive; nt = no result given; [ ] = dose if it differs, or a comment. This is a sample that favours compounds with a hit; in the whole collection about 2.8% have one here.
SMILES,SIRT5 inh,dFosB act,PglD inh,FGF22 binding-1,CDK5 inh,PvdQ acylase,FGF22 binding-2,SYPRO no-protein,others
Cc1ccc(NC(=O)c2ccc(OCc3c(C)noc3C)cc2)c(C)c1,-6,-6,1,1.6*,0,-10,nt,i,
Cc1ccc(S(=O)(=O)Nc2cccc(S(=O)(=O)Nc3ccccc3C(=O)O)c2)c(C)c1,1,-8,0,1.4*,-3,-12,-0.06,i,
COc1ccc(C=CC(=O)c2ccc([N+](=O)[O-])cc2)cc1,-2,-12,2,0,1,-9,nt,nt,
CC(=O)N(C)C[C@H]1[C@H](c2ccc(-c3ccccc3F)cc2)[C@@H](CO)N1C(C)=O,-1,nt,1,0,nt,nt,nt,nt,
Cc1ccc(N2CC(=O)N(NC(=O)Nc3ccc(Cl)c(Cl)c3)CC2=O)cc1,-1,?,nt,0,2,-12,nt,nt,
COc1ccc(C(=O)Nc2cccc(-c3ccc4nncn4n3)c2)cc1,-1,-29,nt,41,-2,-12,nt,nt,
CC1C=NC(S(=O)(=O)N2CC[C@@H]3[C@H](CO)N(C)c4ccc(-c5ccc(F)cc5)cc4[C@@H]32)=N1 (some centres not stated),nt,nt,3,nt,nt,nt,nt,nt,
O=C(Nc1nc(-c2ccccn2)cs1)c1cccc(S(=O)(=O)N2CCOCC2)c1,-1,-16,3,1.5*,-10,-12,-0.095,i,
C[C@@H]1CN([C@H](C)CO)S(=O)(=O)c2ccc(-c3ccc(C(=O)N(C)C)cc3)cc2O[C@H]1CN(C)C(=O)C1CCCCC1,6,nt,0,0,nt,nt,nt,nt,
Cn1cc([N+](=O)[O-])c(C(=O)Nc2ccc3nc(-c4ccccc4)[nH]c3c2)n1,5,-9,4,15*,-2,-6,0.22,i,
Cn1c(=O)[nH]c(=O)c2c1nc(SCC(O)CO)n2CCCc1ccccc1 (configuration not stated),-2,-11,2,1.4*,-1,-12,0.026,i,
CN1C(=O)c2cc(NS(C)(=O)=O)ccc2OC[C@H]2O[C@H](CC(=O)NCc3ccc(-c4ccccc4)cc3)CC[C@@H]21,5,nt,11,0,nt,nt,nt,nt,
C[C@H](CO)N1C[C@H](C)[C@H](CN(C)C(=O)Nc2ccccc2)Oc2ccc(NC(=O)Nc3ccccc3)cc2CC1=O,3,nt,3,1.2*,nt,nt,0.13,i,
COc1cc2c(cc1OC)C(=O)Cc1ccc3c(c1CN(C)CC2)OCO3,-3,0,2,0,-2,-17,nt,nt,
O=C(c1cccnc1)N1CC2(C1)[C@@H](c1ccccc1)[C@@H](CO)N2CC1CC1,-3,nt,nt,0,nt,nt,nt,nt,
COc1ccc(Cl)cc1C(=O)NC(=S)Nc1nc(C)cc(C)n1,-3,-11,-11,0,-1,-10,nt,nt,
CCCNC(=O)[C@@H]1[C@@H](CO)[C@@H]2Cn3c(ccc(-c4ccccc4)c3=O)[C@H]1N2Cc1ccccc1F,-13,nt,-1,0,nt,nt,nt,nt,
CO[C@@H]1CN(C)C(=O)c2cc(NC(=O)C3CCCC3)ccc2OC[C@H](C)N(CCC(F)(F)F)C[C@H]1C,4,nt,-2,9.3*,nt,nt,0.15,i,
C[C@H]1CCCCO[C@@H](CN(C)Cc2ccc(C(F)(F)F)cc2)[C@@H](C)CN([C@@H](C)CO)C(=O)c2cc(NS(=O)(=O)c3ccccc3)ccc2O1,12,nt,-1,nt,nt,nt,nt,nt,
Cc1ccc(S(=O)(=O)Nc2ccc3c(c2)C(=O)N([C@H](C)CO)C[C@H](C)[C@@H](CN(C)Cc2ccncc2)O3)cc1,-2,nt,-6,0,nt,nt,nt,nt,
O=C(NCC[C@H]1CC[C@H](NC(=O)C2CCCCC2)[C@@H](CO)O1)Nc1ccc(Cl)cc1,3,nt,9,0,nt,nt,nt,nt,
CCOC(=O)C1=C[C@@H](C)N(S(=O)(=O)c2ccc(C)cc2)[C@H]1c1ccccc1,2,nt,0,0,nt,nt,nt,nt,
Cc1cc(C)c(C#N)c(SCCN2CCCCC2)n1,2,9,-8,0,1,-10,nt,nt,
CC1CCC(NC(=O)CN(C)S(=O)(=O)c2cnc[nH]2)CC1 (configuration not stated),-4,5,nt,0,-1,-4,nt,nt,
O=C(CNC(=O)c1ccc(S(=O)(=O)N2CCCC2)cc1)N/N=C/c1ccc(F)cc1,0,-3,nt,1.4*,0,-15,-0.03,i,
SMILES,SIRT5 inh,dFosB act,PglD inh,FGF22 binding-1,CDK5 inh,PvdQ acylase,FGF22 binding-2,SYPRO no-protein,others
CNC[C@@H]1Oc2ccc(NS(=O)(=O)c3cn(C)cn3)cc2CC(=O)N([C@H](C)CO)C[C@H]1C,-2,nt,0,0,nt,nt,nt,nt,
O=C(O)c1ccc(Cl)c(S(=O)(=O)Nc2ccc(S(=O)(=O)N3CCCC3)cc2)c1,5,-1,2,1.4*,1,13,-0.13,i,
O=C(O)C1CSC2(CCN(Cc3ccccc3)CC2)N1 (configuration not stated),1,2,-1,39*,-2,-16,0.15,i,
CCCC#Cc1ccc2c(c1)O[C@H](CN(C)C(C)=O)[C@@H](C)CN([C@@H](C)CO)S2(=O)=O,3,nt,-2,1.5*,nt,nt,0.03,i,
O=C(N/N=C/c1ccc(Cl)cc1)c1ccc2nc[nH]c2c1,nt,nt,-5,2.5*,nt,nt,0.017,i,
CCOC(=O)c1sc(N2C(=O)C(O)=C(C(=O)c3ccco3)C2c2ccc([N+](=O)[O-])cc2)nc1C (configuration not stated),8,-5,-6,1.7*,3,7,0.2,i,
